Test results reported in PubChem BioAssay AID1376 (SRMLSC, 2008).
In all, about 220,000 compounds went through this assay and about 530 (0.24%) were called active. The entries come from a sample that favours actives as a whole. Entries with a potency or affinity are not part of this list. Values without a mark were called inactive. Cut-off read from the data, not from the text of the source: active = inhibition above about 13%; inconclusive = no clear call, values can overlap the other calls; inactive = below that.

Each molecule was assayed against Bifunctional protein GlmU (Mycobacterium tuberculosis (strain ATCC 25618 / H37Rv)) (UniProt P9WMN3) (assay: inhibition of mycobacterial GlmU enzyme – biochemical, glucosamine-1-phosphate acetyltransferase (AID 1376;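 note: 0% = complete reaction with vehicle and 100% = reaction without substrate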)). Conditions: M. tuberculosis GlmU acetyltransferase enzyme assay; hits give high values;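 tested at 30 µM in the primary screen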.
Chain of Bifunctional protein GlmU (Mycobacterium tuberculosis (strain ATCC 25618 / H37Rv)) (P9WMN3 whole entry, looked up): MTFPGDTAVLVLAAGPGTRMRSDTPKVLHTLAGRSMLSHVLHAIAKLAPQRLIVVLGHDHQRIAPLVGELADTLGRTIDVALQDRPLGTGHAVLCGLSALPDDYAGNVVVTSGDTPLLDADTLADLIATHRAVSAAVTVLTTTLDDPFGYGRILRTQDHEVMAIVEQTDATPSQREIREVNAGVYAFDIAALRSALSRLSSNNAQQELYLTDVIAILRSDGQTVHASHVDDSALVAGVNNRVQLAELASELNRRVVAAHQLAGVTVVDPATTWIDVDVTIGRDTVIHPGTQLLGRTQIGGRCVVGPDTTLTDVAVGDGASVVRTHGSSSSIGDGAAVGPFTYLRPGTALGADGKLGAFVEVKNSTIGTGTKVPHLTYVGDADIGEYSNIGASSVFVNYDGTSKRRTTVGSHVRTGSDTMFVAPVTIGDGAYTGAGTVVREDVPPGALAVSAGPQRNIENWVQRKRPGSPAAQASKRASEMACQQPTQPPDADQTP

| Structure (SMILES) | inhibition |
| --- | --- |
| CC(C)(CN1CCN(c2ccccc2)CC1)NS(=O)(=O)c1ccccc1 | -4.3% |
| CCOC(=O)C1=C(N)OC2=C(C(=O)CCC2)C12C(=O)N1c3c(ccc(C)c32)C(C)=CC1(C)C (stereo not drawn) | 14.7% (active) |
| O=C(Cc1c[nH]c2ccccc12)Nc1nccs1 | 3.72% |
| CCOc1ccc(-n2c(C)nnc2SCC(=O)N(CC)CC)cc1 | -6.69% |
| COc1cc(CNn2cn[nH]c2=S)cc(Cl)c1OCc1ccccc1 | -2.33% |
| O=C(c1ccc2c(c1)OCCO2)N1CCN(c2ccc([N+](=O)[O-])cc2)CC1 | -4.31% |
| CCOC(=O)N1CCN(C(=O)CN(c2ccc(OCc3ccccc3)cc2)S(C)(=O)=O)CC1 | 4.38% |
| CCOC(=O)N1CCN(c2c(NCc3ccc(N(C)C)cc3)c(=O)c2=O)CC1 | -1.67% |
| CC1=NN(c2ccc(C(=O)OC(C)C)cc2)C(=O)/C1=C\C=C\c1ccco1 | 1.04% |
| Cc1c(O)c2ccccc2oc1=O | 1.82% |
| O=C(O)c1cc(-c2ccc(/C=N/NC(=S)Nc3ccccc3)o2)ccc1Cl | 10.1% |
| O=C1N/C(=C/c2cccn2-c2ccccc2)C(=O)N1Cc1ccc(F)cc1 | 1.54% |
| Clc1cccc(/C=N/Nc2nc(Cl)nc3ccccc23)c1 | -3.16% |
| COC(=O)N/N=C/c1c(C)nn(-c2cccc(Cl)c2)c1Cl | -2.28% |
| Oc1ccc(N=Nc2ccc(Br)cc2)c(O)c1 | 7.96% |
| COc1ccc(NC(=O)N2CCCC2C(=O)NCc2ccc(C)cc2)cc1 (stereo not drawn) | 1.15% |
| CC1=C(C#N)C(=O)N(C2CCS(=O)(=O)C2)C(=O)/C1=C\c1ccco1 (stereo not drawn) | 25.3% (active) |
| COc1cc(C2C=C(c3cccs3)Nc3ncnn32)cc(OC)c1OC (stereo not drawn) | -2.57% |
| CCOC(=O)/C(C#N)=C/Nc1cc(C(=O)OCC)cc2c(OC)c(OC)ccc12 | 26.4% (active) |
| O=c1ccnc2n1COCS2 | -2.85% |
| NC(=O)c1ccc(-n2nnnc2Oc2ccc(Br)cc2)cc1 | -0.77% |
| COc1ccc(-c2ccc(OC)cc2C(=O)O)cc1 | 14.9% (active) |
| CCOc1ccccc1NC1=C(Cl)C(=O)N(c2ccc(OC)cc2)C1=O | -5.57% |
| CCOc1c(C#N)c(C#N)c2nc(C)cc(C)n12 | -3.28% |
| O=[N+]([O-])c1cc(CN(CCO)CCO)ccc1O | 1.38% |

| Structure (SMILES) | inhibition |
| --- | --- |
| Cc1c(C(=O)O)cccc1-c1ccc(/C=C2/NC(=O)N(c3ccccc3)C2=O)o1 | -0.48% |
| NNC(=O)c1cncn1-c1ccc(F)cc1 | -2.24% |
| O=C(O)CNC(=O)C(Cc1ccccc1)NC(=O)OCc1ccccc1 (stereo not drawn) | 2.74% |
| O=C(/C=C/c1ccco1)NC(=S)Nc1cc(-c2nc3ccccc3s2)ccc1Cl | 13% (active) |
| Cc1c(NC(=O)c2ccc(S(=O)(=O)N(C)c3ccccc3)cc2)c(=O)n(-c2ccccc2)n1C | -6.06% |
| CCS(=O)(=O)c1ccc(O)c(NC(=O)/C=C/c2ccc(Cl)cc2)c1 | 0.22% |
| S=c1nc(C2CCCCC2)[nH][nH]1 | 14% (active) |
| Cc1ccc(S(=O)(=O)c2c(C)cc(C)nc2Cl)c(C)c1 | 1.23% |
| COc1cc2c(cc1NS(=O)(=O)N1CCCC1)oc1ccccc12 | 1.9% |
| COc1ccc(CC(=O)N/N=C/c2ccc(-c3cccc(C(=O)O)c3)o2)cc1OC | 9.43% |
| O=C(O)C(Cc1ccccc1)N1C(=O)/C(=C/c2cccc3ccccc23)SC1=S (stereo not drawn) | 3.53% |
| O=C1NC(=Nc2ccccc2)S/C1=C\C=C\c1ccco1 | 14.8% (active) |
| Cc1nc(NC(=O)COc2ccccc2)sc1C(=O)Nc1ccccc1 | 6.13% |
| O=C(Nc1cccc(C(F)(F)F)c1)c1ccco1 | -3.67% |
| Cc1cccc(N=C2NC(=O)/C(=C/C=C/c3ccco3)S2)c1C | -4.23% |
| CC(C)(C)C1CCC(=NNC(=O)CC(=O)NCc2ccccc2)CC1 (stereo not drawn) | 0.32% |
| COc1cccc(/C=N/N2C(=O)CSC2=S)c1O | 5.18% |
| CCC(=O)OCCNc1cc(Sc2nc3ccccc3[nH]2)c2nonc2c1[N+](=O)[O-] | 10.6% |
| Cc1ccnc(NC(=O)c2ccc3c(c2)S(=O)(=O)c2ccccc2C3=O)c1 | 1.48% |
| Cc1[nH]c(=O)[nH]c(=O)c1/C=N/NC(=O)[C@H](C)NC(=O)OC(C)(C)C | 12.9% (active) |
| COc1cc(OC)cc(C(=O)O/N=C(\N)c2ccccn2)c1 | -3.71% |
| O=C(O)C1CC1c1ccc(Br)cc1 (stereo not drawn) | 2.18% |
| O=C(NCc1cccs1)c1cc2c(s1)CCCC2 | 0.13% |
| Cc1nn(-c2ccc(Cl)cc2)c(NC(=O)C(C)C)c(-c2ccccc2)c1=O | -2.2% |
| Cc1cccc(C)c1-n1cccc1/C=C1\SC(=S)N(c2cccc(C(=O)O)c2)C1=O | -2.25% |

| Structure (SMILES) | inhibition |
| --- | --- |
| COc1ccccc1N1CCN(C(=O)c2coc(=O)c(Br)c2)CC1 | 2.74% |
| CN(C)c1ccc(/C=C/c2ccc3c4ccccc4ccc3[n+]2-c2ccccc2)cc1 | 41% (active) |
| COc1ccc2nc(NS(=O)(=O)c3ccc(NC(C)=O)cc3)sc2c1 | 4.76% |
| O=C(COC(=O)c1ccc(Cl)c([N+](=O)[O-])c1)Nc1ccccc1OC(F)F | 0.84% |
| COc1cc(/C=N/NC(=O)CCn2c3ccccc3c3ccccc32)cc(OC)c1OC | 1.58% |
| CCCc1c(C)c(C#N)c2nc3ccccc3n2c1NCCCN1CCOCC1 | 11.7% |
| COc1ccc2c(OC)cc(-c3ccccc3)nc2c1 | 3.08% |
| CCN1CCN(C(=O)C23CCC(C)(C(=O)C2Br)C3(C)C)CC1 (stereo not drawn) | 5.77% |
| CCOC(=O)c1cnc2c(-c3ccc(Cl)cc3)c(C)nn2c1N | -0.25% |
| Cc1ccc(N2C(=O)c3cccc4c(C(=O)O)ccc(c34)C2=O)cc1 | -2.11% |
| COc1cc(/C=N/n2c(-c3n[nH]c4c3CCC4)n[nH]c2=S)ccc1O | 1.56% |
| O=c1c2ccccc2nc(N2CCCC2)n1-c1ccccc1 | 13.9% (active) |
| O=C(Cc1ccccc1[N+](=O)[O-])Nc1ccc2c(c1)OCO2 | 0.87% |
| N#C/C(=C/c1ccc(-c2ccc(S(N)(=O)=O)cc2)o1)c1nc2ccccc2s1 | 6.34% |
| CN(Cc1c(O)ccc2c1oc(=O)c1ccccc12)C1CCCCC1 | 14% (active) |
| COc1ccc(/C=C/C(=O)OCC(=O)NC(=O)NC(C)(C)C)cc1 | 1.36% |
| CC(C)CNC(CC(=O)Nc1cccc([N+](=O)[O-])c1)C(=O)O (stereo not drawn) | 0.89% |
| COc1ccc(/C=C/C(=O)NNc2cc(=O)n(C)c(=O)n2C)cc1OC | 3.78% |
| CN(C)S(=O)(=O)c1cccc(NC(=S)N/N=C/c2cc(Br)ccc2O)c1 | -0.84% |
| CCCCOC(=O)C1CN(c2ccccc2)N=C1C(C)=O (stereo not drawn) | 3.69% |
| O=C(Nc1ccc(Cl)cc1C(=O)O)c1ccc2c(c1)C(=O)N(Cc1ccco1)C2=O | 13.9% (active) |
| CS(=O)(=O)N(CC(=O)Nc1cccc(F)c1)c1cccc([N+](=O)[O-])c1 | 2.56% |
| Cn1c(=O)c2c(nc(SCC(=O)NC34CC5CC(CC(C5)C3)C4)n2C)n(C)c1=O | -0.07% |
| Cc1ccc(C2C3=C(Nc4[nH]n(-c5ccccc5)c(=O)c42)c2ccccc2C3=O)cc1 (stereo not drawn) | 8.68% |
| CCC1(C)Cc2c(C#N)c(N)n(-c3ccccc3)c(=O)c2CO1 (stereo not drawn) | 13.3% (active) |

| Structure (SMILES) | inhibition |
| --- | --- |
| COCC(C)n1c(C)cc(C(=O)CSc2nnc(Nc3ccccc3F)s2)c1C (stereo not drawn) | 1.64% |
| Cc1sc2nc(CN3CCC(C)CC3)nc(Cl)c2c1C | -6.88% |
| CCn1c2ccccc2c2nc3cc(C(=O)O)ccc3nc21 | 1.61% |
| CCN(CC)C(=S)SC1=CCS(=O)(=O)C1 | -2.51% |
| CC(=O)c1cc(F)c(N2CCN(C(=O)COc3ccccc3F)CC2)cc1C | 1.65% |
| CC(/C=C1\SC(=S)N(NS(=O)(=O)c2ccccc2)C1=O)=C\c1ccccc1 | 5.96% |
| COC(=O)c1ccc(S(=O)(=O)N2CCN(C)CC2)n1C | -8.72% |
| CCCSC1=N/C(=C\c2ccsc2)C(=O)S1 | -1.15% |
| COCCCNc1nc(SCc2ccccc2)nc2sc3c(c12)CCC3 | 12.8% (active) |
| CCO/C(C)=C1/SC(=S)NC1=O | -6.59% |
| COc1ccc(CCNC(=O)c2ccc3ccccc3n2)cc1OC | 1.59% |
| O=Cc1s/c(=N\S(=O)(=O)c2ccccc2)n(CCCCl)c1Cl | 14% (active) |
| Cc1cc(C(=O)O)c(CSCc2cc(C(=O)O)oc2C)o1 | 2.24% |
| Cc1ccc2c(C(=O)CN3CCOCC3)c(C)[nH]c2c1 | 2.67% |
| CS(=O)(=O)C1=NSC2=NC(=O)/C(=C\c3ccc(-c4ccccc4)o3)C(=N)N21 | -0.37% |
| O=C1CN=C(c2ccc(F)cc2)c2oc3ccccc3c2N1 | 0.53% |
| Cc1cc(C)nc(NS(=O)(=O)c2ccc(NC(=O)CSc3nc(-c4ccccc4)c(C#N)c(=O)[nH]3)cc2)n1 | 13.9% (active) |
| Cn1c(=O)c2c(nc(SCC(=O)c3ccccc3F)n2C)n(C)c1=O | 2.09% |
| COc1cc2c(cc1OC)C(SC)=NC(C)(C)C2 | 8.72% |
| FC(F)Oc1ccc(NC(=S)NCCc2ccccn2)cc1 | -3.82% |
| Cn1cc(/C=N/NC(=O)c2cc3cc(Br)ccc3o2)c2ccccc21 | -2.19% |
| O=C1NC(Cc2c[nH]c3ccccc23)C(=O)N1Cc1ccc(CN2C(=O)NC(Cc3c[nH]c4ccccc34)C2=O)cc1 (stereo not drawn) | 3.5% |
| C/C(=N\OCc1ccc(C#N)cc1)c1ccccc1 | 2.31% |
